Assay results from ChEMBL document CHEMBL3988442, “University of Dundee, Small-Polar-MMV Screening Library” (2021).

System: Trypanosoma cruzi
Assay: Trypanosoma cruzi phosphomannomutase and mannose-1-phosphate guanylyltransferase assay
Type: functional
Parameters: scale not given: direction of the effect not stated beside the values
Details: 10 µM

Compound	Percent Effect [%]
O=C(c1ccn[nH]1)N1CCCC(n2cncn2)C1 (stereo unspecified)	-0.718
CN(c1ccncn1)C1CC2(CCN(C(=O)c3cccs3)C2)C1 (stereo unspecified)	2.96
CCC1(CO)CCCN(c2ncccc2C#N)C1 (stereo unspecified)	-1.74
CCN(CC)C(=O)c1ccn(COc2cc(C)cc(C)c2)n1	-0.982
CCCS(=O)(=O)NCC1CCOc2ccccc2C1 (stereo unspecified)	-5.61
Cc1ccc(C2CSCCN2C(=O)C2=CCCC2)o1 (stereo unspecified)	0.684
CC(C)c1nc(C(=O)N2CCOCC2CC(=O)c2ccco2)c[nH]1 (stereo unspecified)	0.682
Cc1nn(C)c(N2CCOCC2)c1CNC1CCc2ccccc2C1 (stereo unspecified)	3.12
CNc1nc(C(=O)N2CCCC(c3nccn3CC3CCC3)C2)cs1 (stereo unspecified)	1.96
Cc1cc(Nc2nc(C)cs2)nc(C2CCCCN2CCO)n1 (stereo unspecified)	7.12
N#Cc1cccc(CN2CC[C@@H]3[C@@H]2CC(=O)N3Cc2cccnc2)c1	-4.72
O=C(NCCNc1ncccn1)N1CCSCC1	3.87
CN(C)CCn1c(=O)oc2ccc(NC(=O)C3CCCO3)cc21 (stereo unspecified)	-1.85
CC(NC(=O)C1=NN(C)C(=O)CC1)c1ccc(Cl)cc1Cl (stereo unspecified)	2.74
CCn1c(=O)nc2n1C(=O)N(c1cccc(Cl)c1)C2	-0.786
O=C(c1ccc(Cl)o1)N1CCCN(Cc2cscn2)CC1	4.02
CC(N(C)Cc1nc2c(cnn2C)c(=O)[nH]1)C(C)(C)C (stereo unspecified)	-10.1
CCc1noc(C2CCCCN2C(=O)c2nnc3ccccc3n2)n1 (stereo unspecified)	3.54
Cc1cccc(N2CCN(C(=O)CN3CCN(CCO)CC3)CC2)c1	3.37
O=C(CCc1ccc(=O)[nH]n1)N1CCCC(COc2ccc(F)cc2)C1 (stereo unspecified)	1.85
O=C(Cc1ccccn1)N1CCN(CC2CC2)c2ncccc2C1	0.591
